Measurements published in the supplement of paper PMC6555819.

System: RARa:RXR (NR concentration 270 nM, RXRa partner concentration 90 nM)
Experiment: PBM binding z-score (relative to random genomic background probes); higher = stronger binding; sequences stand for … in GC…GCGATTGACAGCGTAGAATGAAGG
How it was run: (§1)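 Ligand-free nuclear receptor dimers were applied to custom Agilent 4×180K protein-binding microarrays whose double-stranded probes carried direct-repeat seeds, single-nucleotide variants, half-site ablations and random human genomic background sequences in 34-nt variable regions. Incubation lasted 1 h. Binding z-scores were computed against the random background probes from regression-normalized fluorescence.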

Compared with CCGAGTAGGTTACGAGGGGGCATTCAATGCGAAT, CCGAGTAGGTTACGAGGGGGCATTTAGTGCGAAT is lower in PBM binding z-score: 3.11 for the first, 3.03 for the second.

Compared with TCGAGTAGGTTACGGGGGGATTCAGGGATGAAGA, CTGAGTAGGTTACGAGGGGGCATTCAGTGCGAAT is lower in PBM binding z-score: 3.13 for the first, 3 for the second.

Going from CTATGTAGGTTAAGGGGGTCATACAGTTTGAAAG to CTATGTAGGTTAAGGGGGTCTTTCAGTTTGAAAG, the PBM binding z-score falls from 5.95 to 1.84.

Compared with CCGAGTAGGTTACGAGGGGGCAATCAGTGCGAAT, CCGAGTAGGTTACCAGGGGGCATTCAGTGCGAAT is higher in PBM binding z-score: 2.87 for the first, 2.91 for the second.

Going from TCGAGTCGGTTACGGGGGCATTCAGGGATGAAGA to TCGAGTAGGTTACGGGGACATTCAGGGATGAAGA, the PBM binding z-score falls from 2.15 to 1.17.

First: CTATGTAGGTTAAGGGGGTCATTCCGTTTGAAAG
Second: CTATGTAGGTTGAGGGGGTCATTCAGTTTGAAAG
The PBM binding z-score of the first is higher: 5.89 for the first, 5.29 for the second.

Compared with CCGAGTGGGTTACGAGGGGGCATTCAGTGCGAAT, CCGAGTAGGTTATGAGGGGGCATTCAGTGCGAAT is higher in PBM binding z-score: 2.53 for the first, 2.87 for the second.

Compared with CCGAGTAGGTAACGAGGGGGCATTCAGTGCGAAT, CCGGGTAGGTTACGAGGGGGCATTCAGTGCGAAT is higher in PBM binding z-score: 2.24 for the first, 3.19 for the second.

First: CCGAGTAGCTTACGAGGGGGCATTCAGTGCGAAT
Second: CTATGAAGGTTAAGGGGGTCATTCAGTTTGAAAG
The PBM binding z-score of the first is lower: 1.67 for the first, 6.01 for the second.

First: CCGAGTAGGTTACGAGGAGGCATTCAGTGCGAAT
Second: CTCTGTAGGTTAAGGGGGTCATTCAGTTTGAAAG
The PBM binding z-score of the first is lower: 0.244 for the first, 6.17 for the second.

Going from CTATGGAGGTTAAGGGGGTCATTCAGTTTGAAAG to TCGAGTAGGTTACGGGGGCATTCACGGATGAAGA, the PBM binding z-score falls from 6.29 to 3.16.

First: CTATGTAGGTTAAGGGGGTCATTCAGTTTGAAAG
Second: CCGAGTAGGTTACGAGGGGGCCTTCAGTGCGAAT
The PBM binding z-score of the first is higher: 5.93 for the first, 1.56 for the second.

First: CCGAGTAGGTTACGAGGGGGCATTCACTGCGAAT
Second: CCGAGTAGGTTACGAGGGGGCATTCATTGCGAAT
The PBM binding z-score of the first is lower: 2.66 for the first, 2.77 for the second.

Going from CTATATAGGTTAAGGGGGTCATTCAGTTTGAAAG to CAGAGTAGGTTACGAGGGGGCATTCAGTGCGAAT, the PBM binding z-score falls from 6.42 to 2.83.

Going from CTATGTAGGTTAAGGGGTTCATTCAGTTTGAAAG to CCGAGTAGGTTACGAGGCGGCATTCAGTGCGAAT, the PBM binding z-score falls from 3.12 to 0.2.

Compared with CTAAGTAGGTTAAGGGGGTCATTCAGTTTGAAAG, TCGAGTAGGCTACGGGGGCATTCAGGGATGAAGA is lower in PBM binding z-score: 5.63 for the first, 1.43 for the second.

Compared with CCATGTAGGTTAAGGGGGTCATTCAGTTTGAAAG, CTATGTAGGTTAAGGGTGTCATTCAGTTTGAAAG is lower in PBM binding z-score: 5.82 for the first, 1.5 for the second.

Compared with CTATGTAGGCTAAGGGGGTCATTCAGTTTGAAAG, CCGAGTAGGTTACGAGGGGGCTTTCAGTGCGAAT is lower in PBM binding z-score: 5.12 for the first, 1.55 for the second.

Compared with CTATGTAGGTTAAGGGGGTCATTCGGTTTGAAAG, CTATGTTGGTTAAGGGGGTCATTCAGTTTGAAAG is lower in PBM binding z-score: 6.04 for the first, 5.62 for the second.

With CCGAGTAGGTTACGAGGGGGCATCCAGTGCGAAT the PBM binding z-score was 2.86.

System: RARa homodimer (NR concentration 270 nM)
Experiment: as above
How it was run: as §1

First: CCGAGTAGGTTACGAGGGGGCATTCAATGCGAAT
Second: CCGAGTAGGTTACGAGGGGGCATTTAGTGCGAAT
The PBM binding z-score of the first is higher: 0.217 for the first, 0.176 for the second.

Compared with TCGAGTAGGTTACGGGGGGATTCAGGGATGAAGA, CTGAGTAGGTTACGAGGGGGCATTCAGTGCGAAT is lower in PBM binding z-score: 2.04 for the first, 0.52 for the second.

First: CTATGTAGGTTAAGGGGGTCATACAGTTTGAAAG
Second: CTATGTAGGTTAAGGGGGTCTTTCAGTTTGAAAG
The PBM binding z-score of the first is higher: 2.55 for the first, 0.701 for the second.

First: CCGAGTAGGTTACGAGGGGGCAATCAGTGCGAAT
Second: CCGAGTAGGTTACCAGGGGGCATTCAGTGCGAAT
The PBM binding z-score of the first is higher: 0.639 for the first, 0.502 for the second.

Compared with TCGAGTCGGTTACGGGGGCATTCAGGGATGAAGA, TCGAGTAGGTTACGGGGACATTCAGGGATGAAGA is higher in PBM binding z-score: -0.175 for the first, 0.0881 for the second.

Going from CTATGTAGGTTAAGGGGGTCATTCCGTTTGAAAG to CTATGTAGGTTGAGGGGGTCATTCAGTTTGAAAG, the PBM binding z-score rises from 1.49 to 2.23.

First: CCGAGTGGGTTACGAGGGGGCATTCAGTGCGAAT
Second: CCGAGTAGGTTATGAGGGGGCATTCAGTGCGAAT
The PBM binding z-score of the first is lower: -0.433 for the first, 0.734 for the second.

Compared with CCGAGTAGGTAACGAGGGGGCATTCAGTGCGAAT, CCGGGTAGGTTACGAGGGGGCATTCAGTGCGAAT is higher in PBM binding z-score: 0.592 for the first, 0.857 for the second.

First: CCGAGTAGCTTACGAGGGGGCATTCAGTGCGAAT
Second: CTATGAAGGTTAAGGGGGTCATTCAGTTTGAAAG
The PBM binding z-score of the first is lower: -0.103 for the first, 2.51 for the second.

Going from CCGAGTAGGTTACGAGGAGGCATTCAGTGCGAAT to CTCTGTAGGTTAAGGGGGTCATTCAGTTTGAAAG, the PBM binding z-score rises from -0.663 to 1.78.

Compared with CTATGGAGGTTAAGGGGGTCATTCAGTTTGAAAG, TCGAGTAGGTTACGGGGGCATTCACGGATGAAGA is lower in PBM binding z-score: 2.33 for the first, 0.0892 for the second.

First: CTATGTAGGTTAAGGGGGTCATTCAGTTTGAAAG
Second: CCGAGTAGGTTACGAGGGGGCCTTCAGTGCGAAT
The PBM binding z-score of the first is higher: 1.81 for the first, 0.0772 for the second.

Compared with CCGAGTAGGTTACGAGGGGGCATTCACTGCGAAT, CCGAGTAGGTTACGAGGGGGCATTCATTGCGAAT is lower in PBM binding z-score: 0.267 for the first, 0.224 for the second.

Going from CTATATAGGTTAAGGGGGTCATTCAGTTTGAAAG to CAGAGTAGGTTACGAGGGGGCATTCAGTGCGAAT, the PBM binding z-score falls from 1.99 to 1.21.

Going from CTATGTAGGTTAAGGGGTTCATTCAGTTTGAAAG to CCGAGTAGGTTACGAGGCGGCATTCAGTGCGAAT, the PBM binding z-score falls from 1.25 to -0.448.

Going from CTAAGTAGGTTAAGGGGGTCATTCAGTTTGAAAG to TCGAGTAGGCTACGGGGGCATTCAGGGATGAAGA, the PBM binding z-score falls from 1.86 to -0.44.

Compared with CCATGTAGGTTAAGGGGGTCATTCAGTTTGAAAG, CTATGTAGGTTAAGGGTGTCATTCAGTTTGAAAG is lower in PBM binding z-score: 2.79 for the first, 0.262 for the second.

Going from CTATGTAGGCTAAGGGGGTCATTCAGTTTGAAAG to CCGAGTAGGTTACGAGGGGGCTTTCAGTGCGAAT, the PBM binding z-score falls from 0.465 to -0.415.

First: CTATGTAGGTTAAGGGGGTCATTCGGTTTGAAAG
Second: CTATGTTGGTTAAGGGGGTCATTCAGTTTGAAAG
The PBM binding z-score of the first is lower: 1.33 for the first, 4.36 for the second.

CCGAGTAGGTTACGAGGGGGCATCCAGTGCGAAT was tested, and the PBM binding z-score was 0.122.
